According to PubChem BioAssay AID1789 (The Scripps Research Institute Molecular Screening Center, 2009):
About 2,700 (0.93%) of roughly 290,000 compounds were called active.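 Rule for the calls: active = inhibition above the screen-wide mean plus 3 SD, computed separately per campaign (cut at about 16% in these data); inactive = the rest.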 The full list was thinned out, with actives kept by preference.

What follows are compounds tested on Heat shock protein HSP 90 (rabbit reticulocyte lysate; luciferase refolding) (assay: inhibitors of HSP90 chaperone activity – cell lysate, luminescence, primary screen (AID 1789;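 note: 0% = DMSO wells and 100% = 60 µM geldanamycin wells; inhibitors lower the luminescence because luciferase stays unfolded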)). Settings: 3 h, at 5.6 µM, active compounds read high.

| Structure (SMILES) | inhibition |
| --- | --- |
| CCCOc1cccc(C(=O)NCCCNC(=O)c2cccnc2)c1 | 3.77% (inactive) |
| COCC1CCN(C(=O)C2CCC(=O)N(Cc3cccc(C(F)(F)F)c3)C2)CC1 (centres undefined) | 2.25% (inactive) |
| Clc1ccc(-c2ncc3ccccn23)c(Cl)c1 | 4.35% (inactive) |
| O=C(O)c1cc2c(cc1NC(=O)c1c(F)cccc1Cl)OCCCO2 | 1.02% (inactive) |
| COc1cc(CNC2CCCC2)c(Br)cc1OCc1ccccc1 | -1.4% (inactive) |
| COc1cccc2c(C)c(C(=O)O)[nH]c12 | 30.8% (active) |
| O=C(CN(C(=O)c1nsc(Cl)c1Cl)c1cccc(F)c1)NC1CCCC1 | -2.72% (inactive) |
| COc1ccc(/C=N/NC(=O)c2ccc3c(c2)OCCO3)c(OC)c1 | 2.94% (inactive) |
| COC(=O)c1ccccc1NC(=O)CSc1n[nH]c(-c2ccncc2)n1 | -0.92% (inactive) |
| CCOc1ccc(S(=O)(=O)N2CCCC(C(=O)N3CCC(C(N)=O)CC3)C2)cc1Cl (centres undefined) | -3.03% (inactive) |
| Cc1cccc(NC(=O)Nc2ccc(OCc3ccccc3)cc2)n1 | -4.5% (inactive) |
| CCc1ccc(NC(=O)NC(C)c2ccc3c(c2)OCO3)cc1 (centres undefined) | 1.03% (inactive) |
| O=C(COc1ccc2ccc(=O)oc2c1)NCC(O)c1ccccc1 (centres undefined) | -3.81% (inactive) |
| COc1ccc(-c2nc(-c3ccccc3)no2)c(OC)c1 | 44.3% (active) |
| COc1ccc(C(C)NC(=O)C2CCCC2)cc1 (centres undefined) | -1.94% (inactive) |
| Cc1nc2cc3c(cc2s1)OCO3 | 5.26% (inactive) |
| Cc1ccc(SCC(=O)NC(=O)NCc2ccco2)c(C)c1 | 16.6% (active) |
| Cc1ccc(C(=O)CSc2ccccc2C(=O)O)cc1 | 23.8% (active) |
| Cc1nc(-c2ccc(NC(=O)c3cccs3)cc2)cs1 | 27.1% (active) |
| CCOC(=O)CNC(=O)c1nn(-c2cccc(OC)c2)c(=O)c2ccccc12 | 20.7% (active) |
| COc1ccc(N2CCN(C(=O)C3CCN(C(=O)c4ccccc4Cl)CC3)CC2)cc1 | 1.46% (inactive) |
| Clc1ccc2nc(CSc3ccccc3)cn2c1 | 25.5% (active) |
| CCN(CC)CCN(C(=O)c1cc(Cl)sc1Cl)c1nc2cc3c(cc2s1)OCO3 | 0.85% (inactive) |
| CC(=O)N1CCC(C(=O)OCc2ccc(Cl)cc2)(c2ccccc2)CC1 | -1.35% (inactive) |
| Clc1ccc(-c2cc(-c3ccccn3)on2)c(Cl)c1 | 38.6% (active) |

| Structure (SMILES) | inhibition |
| --- | --- |
| COc1ccc(/C=C/c2noc(-c3ccccc3OC(C)=O)n2)cc1 | 24.5% (active) |
| CCCCCCC(=O)Nc1nc(C)c(-c2csc(Nc3cccc(OC)c3)n2)s1 | 0.02% (inactive) |
| CCS(=O)(=O)N1CCCC(C(=O)NCc2ccc(C)cc2)C1 (centres undefined) | -1.37% (inactive) |
| COc1ccc(Sc2nc(-c3ccccc3)ncc2OC)cc1 | -2.08% (inactive) |
| COc1ccc(CCNC(=O)C(=O)NCC2OCCN2S(=O)(=O)c2ccc(OC)c(C)c2)cc1 (centres undefined) | 3.33% (inactive) |
| O=C(Nc1cccnc1)c1noc2c1CCCCC2 | 39.9% (active) |
| O=C(Nc1ccn(Cc2ccccc2)n1)c1cccc(F)c1 | 11.1% (inactive) |
| COC(=O)c1ccc(Nc2ncnc3sccc23)cc1 | -0.64% (inactive) |
| Cc1ccc(NC(=O)Cn2nc(C)c3ccccc3c2=O)c(C)c1 | -0.05% (inactive) |
| COc1cc(/C=C2/C(=O)NN(c3cccc(Cl)c3)C2=O)cc(Br)c1O | 4.77% (inactive) |
| CC(C)Cn1cnc2c1c(=O)n(CC(=O)NN)c(=O)n2Cc1ccccc1 | -0.47% (inactive) |
| O=C(O)c1ccc(/C=N/Nc2nc(N3CCCCC3)nc(N3CCCCC3)n2)cc1 | 1.51% (inactive) |
| CC1(c2cccc([N+](=O)[O-])c2)CC(C)(C)N(C(=O)c2ccccc2)c2ccccc21 (centres undefined) | 2.72% (inactive) |
| Cc1ccc(/C=N/NC(=S)NC2CCCCC2)o1 | -0.34% (inactive) |
| CCOc1ccc(C2NC(=S)NC3=C2CCc2ccccc23)cc1 (centres undefined) | 24.1% (active) |
| COc1cc(/C=N/NC(=O)c2cc(C)n(-c3ccc(F)cc3)c2C)cc(OC)c1O | 6.31% (inactive) |
| Cc1ccc(S(=O)(=O)NCC(=O)N2CCOCCOCCOCCOCC2)cc1 | -3.1% (inactive) |
| Cc1n[nH]c(C)c1S(=O)(=O)N1CCCC(C(=O)Nc2ccc(Br)cc2)C1 (centres undefined) | -0.76% (inactive) |
| CCn1c(=O)c(=O)[nH]c2c(=O)oc3ccc(S(=O)(=O)Nc4ccc(OC)cc4)cc3c21 | 1.48% (inactive) |
| O=C(Nc1ccc2c(c1)OCCO2)C1CCCN(c2ncccn2)C1 (centres undefined) | 16.9% (active) |
| NC(=O)c1ccc(NC(=O)COC(=O)c2c3c(nc4ccccc24)/C(=C\c2ccc4c(c2)OCO4)CCC3)cc1 | -5.16% (inactive) |
| Cc1cccc(C(=O)OC(C)CN2CCN(C)CC2)c1 (centres undefined) | 17.2% (active) |
| COc1ccc(C(=O)O/N=C(\N)c2ccccn2)cc1[N+](=O)[O-] | -3.48% (inactive) |
| COc1cc2c(cc1OC)C(c1ccccc1Br)NC(=O)C2 (centres undefined) | -0.82% (inactive) |
| Cc1cc(C2=NNC(=Nc3ccc(S(=O)(=O)N4CCOCC4)cc3)SC2)c(C)n1CC1CCCO1 (centres undefined) | 1.56% (inactive) |

| Structure (SMILES) | inhibition |
| --- | --- |
| COc1ccccc1CNS(=O)(=O)c1c(C)[nH]c(C)c1C(=O)N1CCCCC1 | -3% (inactive) |
| CCCCCc1ccc(-c2ccc(OCC)cc2)nc1 | 0.91% (inactive) |
| COc1ccc(N(CC(=O)NCC2CCCO2)C(=O)CCC(=O)Nc2nccs2)c(OC)c1 (centres undefined) | 1.16% (inactive) |
| CC(=O)N1CCN(CC(C)(C)NS(=O)(=O)c2ccc(C)cc2)CC1 | -0.75% (inactive) |
| O=C(Oc1cccc(C(=S)N2CCOCC2)c1)c1cccc(Cl)c1 | -2.58% (inactive) |
| Cc1ccc(-c2csc(NNC(=O)c3ccccc3)n2)cc1 | 0.18% (inactive) |
| Cc1ccsc1C(=O)OCC(=O)c1cc(C)n(CC2CCCO2)c1C (centres undefined) | 82.5% (active) |
| COc1nc(-c2ccc(Cl)cc2)ccc1-c1noc(-c2cccs2)n1 | -4.45% (inactive) |
| Cc1ccc(NC(=O)C(CC(=O)O)C2CCCO2)c(C)c1 (centres undefined) | -2.07% (inactive) |
| O=c1oc(/C=C/c2ccccc2)nc2ccccc12 | 21% (active) |
| Cc1c(C(=O)N(C)CCc2cnn(C)c2)oc2c(F)cccc12 | -3.1% (inactive) |
| COc1cc(/C=N/Nc2nn3cnnc3c3ccccc23)cc(OC)c1OC | -1.69% (inactive) |
| Nc1ccc(-c2sc(N)nc2-c2ccccc2)cc1 | -4.32% (inactive) |
| O=C(c1ccc(Br)o1)N1CCN(CCOc2ccccc2)CC1 | -4.13% (inactive) |
| N#Cc1ccccc1S(=O)(=O)N1CCN(C(=O)c2cc(-c3ccccc3)nn2-c2ccccc2)CC1 | 4.37% (inactive) |
| COc1ccc(CC(=O)N/N=C(\C)c2ccccn2)cc1 | 2.53% (inactive) |
| CC(OC(=O)c1ccc2noc(-c3ccccc3)c2c1)C(N)=O (centres undefined) | 26.5% (active) |
| CCOc1ccc(NC(=O)[C@H](C)NC(=O)C2CC(=O)N(c3ccc(OC)cc3)C2)cc1 (some centres undefined) | 2.77% (inactive) |
| CC(C)CNC(=O)CC(c1ccccc1)c1c(O)ccc2ccccc12 (centres undefined) | -0.94% (inactive) |
| O=c1oc2ccccc2cc1-c1csc(Nc2ccc(O)cc2)n1 | -2.38% (inactive) |
| Cc1cc(=O)oc2cc(OCC(=O)N3CCN(c4ccc(F)cc4)CC3)c(Cl)cc12 | 0.58% (inactive) |
| COc1ccc(/C=N/Nc2nc3ccccc3c(=O)[nH]2)cc1 | 0.73% (inactive) |
| Cc1c(C(=O)N/N=C/c2ccccc2)[nH]c2c([N+](=O)[O-])cccc12 | 3.21% (inactive) |
| Cc1nc2ccc(C(=O)O)cc2[nH]1 | 31.3% (active) |
| Cc1cc(N2CCOCC2)nc(-c2ccc(Br)cc2)n1 | 7.23% (inactive) |

| Structure (SMILES) | inhibition |
| --- | --- |
| Nc1ccccc1SC(C[N+](=O)[O-])c1ccccc1 (centres undefined) | -4.32% (inactive) |
| CCCCCNC(=O)c1cccnc1SCC(=O)Nc1ccccc1OC | 0.66% (inactive) |
| COc1ccc(NC(=O)C/C(C)=N/NC(=O)c2cnccn2)cc1Cl | -1.56% (inactive) |
| O=C(Nc1cccc(Cl)c1)C1CCCN(c2cnccn2)C1 (centres undefined) | -2.56% (inactive) |
| O=C(O)c1ccc(N=NN2CCOCC2)cc1 | 20.6% (active) |
| CC(C)(C)c1ccc(C(=O)NCCn2c(N)c(C#N)c3nc4ccccc4nc32)cc1 | 2.15% (inactive) |
| COc1ccc(NC(=S)N2N=CCC2c2ccccc2)cc1 (centres undefined) | 16.8% (active) |
| Cc1nnc(SCC(=O)N2c3ccccc3C(C)(c3ccc(Cl)cc3)CC2(C)C)s1 (centres undefined) | 58.2% (active) |
| CCCc1ccc(OCCNC(=O)c2ccco2)cc1 | -5.63% (inactive) |
| c1ccc(-c2noc(-c3cccs3)n2)nc1 | 21.2% (active) |
| O=C(COC(=O)/C=C/c1cccs1)NC1CCCCC1 | 1.87% (inactive) |
| CC(C)c1nc2ccc(C(=O)O)cc2[nH]1 | 37.9% (active) |
| Cc1nc2cc(NC(=O)NC3CC3)ccc2n1C | -3.15% (inactive) |
| COCC(=O)Nc1c(C(=O)N2CCCC2)oc2ccccc12 | -3.81% (inactive) |
| O=C(c1ccccc1)N1CCN(C(=O)N2CCCCC2)CC1 | -0.28% (inactive) |
| COc1ccc(N(CC(=O)Nc2cc(OC)cc(OC)c2)S(=O)(=O)c2c(C)n[nH]c2C)cc1 | -1.64% (inactive) |
| COCCn1c(SCc2nnc(-c3ccc(OC)c(OC)c3)o2)nc2sc3c(c2c1=O)CCC3 | 1.74% (inactive) |
| COc1ccc(NC(=O)c2ccco2)cc1NC(=O)c1ccc(C#N)cc1F | -0.59% (inactive) |
| COc1ccc(C(=O)NCCn2nc(C)cc2C)cc1OC1CCN(C(C)=O)CC1 | 0.85% (inactive) |
| Oc1cccc(/C=N/Nc2ccc(Cl)nn2)c1O | 5.19% (inactive) |
| Cn1c(SCC(=O)N2CCCC2)nnc1-c1cccs1 | -5.69% (inactive) |
| Cc1cccc(N=C2NN=C(c3c[nH]c4ccccc34)CS2)c1 | 8.26% (inactive) |
| C=CCc1cc(S(=O)(=O)c2ccc(O)c(CC=C)c2)ccc1O | -0.52% (inactive) |
| O=C(CN1C(=O)c2ccccc2S1(=O)=O)NC1CCCCC1 | 0.8% (inactive) |
